Compound activity (PubChem)
Vaccinia Venus – vaccinia inhibition (Venus reporter) | AID 720580 | hit rate 0.46% among 330,000 | Potency, µM (series often up to 36.5 µM), for inactives: at the highest dose activity change, negative = inhibition, hits mostly inhibitors | Vaccinia virus Venus reporter expression, fluorescence; calls by dose curve; tested in A549 cells; note: potency is the fitted concentration of half-maximal effect; nearly all actives have a fitted effect of over 30% in size
HCMV inh – blocks human cytomegalovirus replication. hit rate 4.5% among 410,000. activity change, negative = inhibition, % at 57.5 µM. HFF cells, HCMV-luciferase reporter, 72 h; active compounds read low; in the data active = activity change below about -60%; inconclusive = no clear call, values can overlap the other calls; inactive = above about -39%
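Inhibition of viral replication was scored as loss of reporter luminescence in HFFs infected with HCMV-luciferase (MOI 1 PFU/cell) for 72 h; compounds tested at 2 doses, normalized to buffer and Salinomycin controls.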
Lassa entry inh – Lassa virus entry inhibition | Potency, µM (highest dose often 37.9 µM), for inactives: at the top dose activity change, negative = inhibition, usual class: inhibitors | Lassa virus pseudotype entry inhibition, cell reporter | hit rate 1.2% among 300,000; calls by dose curve; tested in HEK293 cells; note: potency is the fitted concentration of half-maximal effect; nearly all actives have a fitted effect of over 50% in size
Marburg entry inh – Marburg virus entry inhibition; hit rate 1.8% among 300,000; Potency, µM (series often up to 37.8 µM), inactives show at the top dose activity change, negative = inhibition, actives largely listed as inhibitors; AID 540276; Marburg virus pseudotyped entry inhibition, cell reporter; calls by dose curve; tested in HEK293 cells; note: potency is the fitted concentration of half-maximal effect
Vaccinia mCherry – vaccinia inhibition (mCherry reporter); Potency, µM (titrated, usually from 36.5 µM), for the others: top-dose activity change, negative = inhibition, actives largely listed as inhibitors; hit rate 0.63% among 310,000; Vaccinia virus mCherry reporter infection, fluorescence; calls by dose curve; tested in A549 cells; note: potency is the fitted concentration of half-maximal effect; nearly all actives have a fitted effect of over 35% in size
HCV inh – blocks hepatitis C virus; Huh7.5.1 HCVcc-Cre infection, luciferase reporter, 44 h; Potency, µM (doses to about 41.8 µM), inactives show at the top dose activity change, negative = inhibition, hits mostly inhibitors; hit rate 3.4% among 340,000; AID 651820; active = well fitted inhibition curve with a large enough effect; inconclusive = small, poorly fitted or top-dose-only effect, or another doubt; inactive = no such curve, though single readings can be large or run the other way; note: potency is the fitted concentration of half-maximal effect
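A cell-based infection assay in which seeded cells (1,000 per well) receive test compound after 4 h, are inoculated with HCVcc-Cre at approximately 0.5 moi, and are incubated 44 h before luminescence detection.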
* hit, by the source's call; i = inactive; ? = inconclusive; . = no result shown; + = active, no number; ! = repeats disagree; [ ] = dose if it differs, or a comment. This is a sample that favours compounds with a hit; in the whole collection about 7.8% have one here. % is set by controls: 0 for no effect and ±100 for the full control effect.

SMILES | Vaccinia Venus | HCMV inh | Lassa entry inh | Marburg entry inh | Vaccinia mCherry | HCV inh
CCOC(=O)C1(CCOC)CCN(C(=O)Cc2ccsc2)CC1 | . | 63 | . | . | . | 7%
COc1ccc(C(=O)CC(Nc2ccc([N+](=O)[O-])cc2)c2ccc(Cl)cc2)cc1 (configuration not stated) | . | -88* | ? | ? | . | ?
CCCCNC1=CC(=O)C(=O)c2ccccc21 | . | -35 | ? | 16µM* | . | 11µM*
N#C/C(=C\c1ccc([N+](=O)[O-])cc1)c1ccccn1 | -15% | -75* | 2% | 13%[46.1 µM] | -25% | -22%
Cc1cccc(NC(=O)c2ccc(F)c(S(=O)(=O)N3CCC4(CC3)OCCO4)c2)c1 | -19% | -7 | 7%[46.1 µM] | . | -19% | ?
O=C(COC(=O)c1ccccc1Cc1ccccc1)Nc1ccc(SC(F)F)cc1 | -18% | 45 | ? | ? | -1% | ?
CC(C)Cn1c(N)c(C(=O)COC(=O)/C=C/c2cccs2)c(=O)n(C)c1=O | -14% | -73* | ? | ? | i | 4µM*
CCc1ccc(NC(=O)CCc2nnc3n(C)c(=O)c4sccc4n23)cc1 | -7% | 12 | 25%[46.1 µM] | ? | -6% | .
Cc1ccc(CNC(=O)C(=O)NCC(c2cccnc2)N2CCN(c3ccccc3F)CC2)cc1 (configuration not stated) | ? | -72* | ? | . | ? | .
Cn1c(=O)cc(OCC(=O)NCc2ccc(F)cc2Cl)c2ccccc21 | 1% | 7 | ? | 12%[46.1 µM] | -3% | .
CN(C)/C=C/C(=O)c1ccc([N+](=O)[O-])c(CS(=O)(=O)c2ccccc2)c1 | -11% | -98* | 9%[46.1 µM] | -2%[46.1 µM] | i | 1%
Cc1ccc(C=CC2=C[C@]3(C)C[C@]2(C)[C@H](c2ccc(C)cc2)CC3=O)cc1 | . | . | . | -4%[14.2 µM] | . | .
Cc1ccc(-c2onc(C)c2C)cc1S(=O)(=O)N1CCOc2ccc(Cl)cc21 | -6% | -62* | -22%[46.1 µM] | . | -19% | .
COc1ccc(OCc2nc(N)nc(Nc3ccccc3OC)n2)cc1 | 1% | ? | ? | ? | -2% | 14µM*
O=C(O)c1ccc(N/N=C/c2cc3c(cc2[N+](=O)[O-])OCO3)cc1 | -14% | ? | 13%[46.1 µM] | ? | -21% | 20%
Cc1ccc2c(c1)ncc[n+]2CC(=O)c1ccc(Cl)cc1Cl | -27% | . | . | . | 43% | .
Cc1ccc(/C=N/n2c(COc3ccccc3)n[nH]c2=S)cc1 | . | -36 | . | . | . | ?
COc1ccc(C(=O)/C=C/c2cn(CN3CCN(C)CC3)c3ccccc23)cc1 | . | . | -28% | ? | . | 8.9µM*
C#CCN(C[C@@H]1[C@@H](OC(=O)NCc2ccco2)[C@@H](OC(=O)NCc2ccco2)Cn2c(=O)n(CCCCCC)c(=O)n21)S(=O)(=O)c1ccc(C)cc1 | -25% | -74* | . | . | -19% | .
CC[n+]1ccc(/C=C/c2ccc(N(C)C)cc2)c2ccccc21 | i | -99* | ? | ? | i | 4.5µM*
CCOC(=O)CC(NS(=O)(=O)c1cc(-c2cc(C)no2)ccc1C)c1ccc(C)cc1 (configuration not stated) | -7% | -34 | ? | . | -16% | .
CC(C)C(=O)N1CCN(c2nc(-c3ccc(Cl)cc3)cs2)CC1 | . | -70* | . | . | . | ?
COc1cccc(C(=O)c2sc(Nc3ccc(F)c(Cl)c3)nc2N)c1 | -6% | -9 | 17%[46.1 µM] | . | -13% | .
CN(Cc1ccccc1)C(NC(=O)c1ccccc1)C(Cl)(Cl)Cl (configuration not stated) | . | -30 | 21µM* | -28% | . | ?
Cc1c(C(=O)N(C)Cc2ccccc2)sc2nc(-c3ccc(F)cc3)cn12 | ? | -82* | ? | . | ? | .
SMILES | Vaccinia Venus | HCMV inh | Lassa entry inh | Marburg entry inh | Vaccinia mCherry | HCV inh
O=C(Nc1ccc(Nc2ccccc2)cc1)C(Cl)Cl | ? | -64* | ? | ? | ? | ?
CCOC(=O)c1cnc(Nc2nc3ccccc3o2)nc1CSc1ncccn1 | 12% | . | ? | 10% | -13% | -1%
CSc1nc2c(=O)[nH]cnc2s1 | . | -9 | . | . | . | .
CCOC(=O)c1c(C)[nH]c(C)c1S(=O)(=O)N1CCCC(C(=O)N2CCN(c3cccc(C)c3C)CC2)C1 (configuration not stated) | -17% | 13 | 11µM* | . | -27% | .
Oc1ccccc1C=NNC(=S)NC1CC2C=CC1C2 (configuration not stated) | ? | -71* | . | . | ? | .
COc1ccc(OC)c(S(=O)(=O)N2CCC(C(=O)Nc3cccc(C)c3)CC2)c1 | -23% | -61* | 3% | -27% | -28% | -14%
Cc1oc(-c2ccc(Cl)cc2)nc1CN1CCC(C(=O)NCC2CCCO2)CC1 (configuration not stated) | -12% | -14 | 7%[46.1 µM] | -2%[46.1 µM] | -5% | -19%
Nc1nc(=S)[nH]c2n[nH]nc12 | -18% | . | . | . | -19% | .
CCCc1noc(-c2ccc(N3CCCCC3)c([N+](=O)[O-])c2)n1 | 13% | 27 | 11%[46.1 µM] | -2%[46.1 µM] | -1% | .
C[C@@H]1CN(Cc2ccc3c(c2)CN(Cc2nc(-c4ccccc4)cs2)CCO3)C[C@H](C)O1 | -25% | . | . | . | -22% | .
O=C(Nc1cccc(C(F)(F)F)c1)Nc1cccs1 | ? | -80* | . | -13%[46.1 µM] | -26% | .
COc1ccccc1NC(=S)N(Cc1ccco1)Cc1cc2ccc(C)c(C)c2[nH]c1=O | ? | ? | ? | 11µM* | ? | ?
COc1cc(OC)c(NC(=O)c2sc3nc4n(c(=O)c3c2C)CCCC4)cc1Cl | -9% | 0 | 8%[46.1 µM] | . | 3% | .
CC1CCCCC12NC(=O)N(CC(=O)OCc1ccc(Br)cc1)C2=O (configuration not stated) | . | + | . | . | . | 1%
O=C(CSc1nc2c(oc3ccccc32)c(=O)n1Cc1ccco1)Nc1ccccc1Cl | ? | 9 | . | -7%[46.1 µM] | -29% | .
Nc1ccc(-c2nc3ccccc3s2)cn1 | -3% | 100 | . | ? | -4% | 25µM*
CCN(c1ccccc1)S(=O)(=O)c1ccc2[nH]cc(C(=O)NC3CCCCC3)c(=O)c2c1 | -9% | -102* | ? | . | -23% | .
O=C(NCCn1ccc2ccccc21)c1cccc([N+](=O)[O-])c1 | -17% | -80* | 4% | 9%[46.1 µM] | -12% | -21%
CCN(CC(=O)Nc1c(C(=O)OC)[nH]c2ccccc12)c1ccc2c(c1)OCO2 | . | 1 | -9% | 6.5µM* | . | ?
CC(C)Oc1cccc(C2CC(=O)Nc3cc4c(cc32)OCO4)c1 (configuration not stated) | -26% | -16 | ? | ? | ? | .
